Screening data: PubChem, several laboratories
Only some compounds are listed: those with a hit (about 4% of all), similar ones and a draw of the others.
ADAM17 inh: ADAM17 inhibitors, primary screen, biochemical, QFRET; inhibition, % at 6.95 µM; Disintegrin and metalloproteinase domain-containing protein 17 (Homo sapiens), P78536; recombinant ADAM17, EDANS/DABCYL FRET peptide cleavage; 370,000 compounds, 0.83% hits;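 active = inhibition above the mean of compounds lying between control limits plus 3 SD, set per campaign, cut at about 8.5% in these data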;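 note: 0% = DMSO-only wells as the low control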
Target sequence (P78536 215-824 limits assumed): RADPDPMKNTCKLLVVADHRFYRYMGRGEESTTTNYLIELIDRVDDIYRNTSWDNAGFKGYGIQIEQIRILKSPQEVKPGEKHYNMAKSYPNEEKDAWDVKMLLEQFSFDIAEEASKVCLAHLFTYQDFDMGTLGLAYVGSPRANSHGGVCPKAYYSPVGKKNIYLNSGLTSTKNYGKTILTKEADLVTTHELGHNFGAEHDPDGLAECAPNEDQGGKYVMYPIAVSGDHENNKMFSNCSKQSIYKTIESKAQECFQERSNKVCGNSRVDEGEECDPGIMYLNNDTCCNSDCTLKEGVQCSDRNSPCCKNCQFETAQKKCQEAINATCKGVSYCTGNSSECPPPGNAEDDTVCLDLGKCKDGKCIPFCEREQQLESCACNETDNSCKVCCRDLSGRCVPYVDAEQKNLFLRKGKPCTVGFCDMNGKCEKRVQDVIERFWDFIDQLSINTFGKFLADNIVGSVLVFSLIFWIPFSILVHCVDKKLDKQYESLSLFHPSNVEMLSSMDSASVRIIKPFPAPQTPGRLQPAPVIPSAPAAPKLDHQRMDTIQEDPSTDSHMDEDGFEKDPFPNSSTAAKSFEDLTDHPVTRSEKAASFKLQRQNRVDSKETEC
aDG glyco act: activators of alpha-DG glycosylation, primary screen, uHTS, Pro5-aDG cells, AlphaScreen. 360,000 compounds, 0.22% hits. activation, % at 10 µM. AID 624168, 2012. alpha-DG glycosylation AlphaScreen (IIH6); 0% Pro5, 100% B10-LARGE cell signal;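 active = activation of at least 8% versus controls, or a plate z-score of at least 8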;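 note: Pro5 are CHO cells carrying HIG-tagged alpha-DG that lacks glycosylation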
FAS-TE inh: FAS thioesterase domain inhibitors, primary screen, biochemical, fluorescence intensity, uHTS. Fatty acid synthase (Homo sapiens), P49327. recombinant FAS-TE, OMFH fluorogenic substrate, fluorescence endpoint. inhibition, % at 15 µM. 360,000 compounds, 0.67% hits. AID 602261, 2012;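 active = compounds whose normalised, plate-corrected inhibition of enzyme fluorescence in the single-dose primary screen is 50% or more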;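 note: 0% = DMSO with enzyme and 100% = substrate without enzyme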
NR3A LBD binder: binders of NR3A ligand-binding domain, primary screen, biophysical, differential scanning fluorimetry, uHTS. Glutamate receptor ionotropic, NMDA 3A (GRIN3A) ligand-binding domain. NR3A LBD differential scanning fluorimetry, Tm shift; 0% = protein alone, 100% = glycine-bound protein. 340,000 compounds, 2.5% hits. AID 1259313, 2017. Tm shift relative to glycine control, % at 25 µM;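 active = melting temperature shift of at least 10% of the positive control shift, at one fixed dose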
ADAM10 inh: human ADAM10 inhibitors, primary screen, biochemical, QFRET, HTS. Disintegrin and metalloproteinase domain-containing protein 10 (Homo sapiens), O14672. recombinant ADAM10, EDANS/DABCYL FRET peptide cleavage, 3 h. inhibition, % at 7 µM. 370,000 compounds, 0.62% hits. AID 720582, 2013;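 active = inhibition above a per-campaign cutoff equal to the mean of compounds falling between control-based bounds plus 3 SD, cut at about 20% in these data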;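 note: 0% = DMSO wells while the 100% control is not disclosed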
ADAM10 confirm: human ADAM10 inhibitors, confirmation, biochemical, QFRET, triplicate; shares compounds with ADAM10 inh; 2,100 compounds, 1% hits; ADAM10 QFRET peptide cleavage, EDANS fluorescence; inhibition, % at 6.95 µM; AID 743208, 2013;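 active = inhibition above about 20% chosen separately for each screening run, limit read from the data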;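 note: 0% = DMSO wells and 100% = marimastat wells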
ADAM17 ctr: ADAM17 inhibitors, counter-screen for ADAM10 exosite inhibitor project, biochemical, QFRET, high throughput; AID 743214, 2013; 2,100 compounds, 0.5% hits; ADAM17 QFRET peptide cleavage, EDANS fluorescence; shares compounds with ADAM10 inh; inhibition, % at 6.95 µM;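 active = mean triplicate inhibition above the solvent-only control wells' mean plus 3 SD, cut at about 12% in these data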;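 note: 0% = DMSO wells and 100% = marimastat wells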
Active calls of the source: *; i = inactive; nt = no result shown; ! = a repeat was not active.

SMILES | ADAM17 inh | aDG glyco act | FAS-TE inh | NR3A LBD binder | ADAM10 inh | ADAM10 confirm | ADAM17 ctr
COC(=O)Cc1ccc(NC(=S)NCCCN2CCOCC2)cc1 | -1.3 | 0.3 | -1.0 | 0.0 | 0.0 | nt | nt
C[C@@H]1CN([C@H](C)CO)S(=O)(=O)c2ccc(C#Cc3ccccc3)cc2O[C@H]1CN(C)C(=O)Nc1ccc2c(c1)OCO2 | 5.7 | 0.1 | 30.1 | nt | 20.2* | 9.4 | 3.5
CCC(=O)N1CCN(c2nc(CC)nc3sc4c(c23)CCCC4)CC1 | 0.8 | 0.0 | 0.9 | 1.1 | 0.6 | nt | nt
CC(C)(C)c1ccc(C(=O)O/N=C(\N)Cc2cccs2)cc1 | -1.1 | 0.1 | 5.4 | nt | -6.9 | nt | nt
COc1ccc(NC(=O)c2ccc(F)cc2)cc1S(=O)(=O)Nc1cc(C)ccc1Br | 7.5 | 0.0 | 41.8 | 20.9* | 22.6* | 8.2 | 2.6
Cc1ccc(Oc2ccc(-c3nc(N)nc(N)n3)cc2)cc1C | 5.2 | 0.1 | 15.2 | 14.2* | 19.8* | 2.5 | 1.0
O=C(NCc1ccc2c(c1)OCO2)c1ccc(CSCc2ccccc2Cl)o1 | 6.7 | 0.0 | 28.6 | 1.7 | 23.2* | 8.0 | 3.6
O=C(Nc1c[nH]c(=O)[nH]c1=O)c1ccccc1Br | -2.4 | -0.2 | -4.3 | 3.6 | -4.8 | nt | nt
Clc1ccccc1CN(Cc1ccccc1)c1ncnc2nc[nH]c12 | 6.4 | -0.2 | 7.4 | -23.2 | 20.1* | 7.1 | 2.7
O=[N+]([O-])c1ccc(/C=N/Nc2nc(N3CCCCC3)nc(N3CCCCC3)n2)o1 | 5.4 | 0.1 | 13.4 | 0.8 | -1.9 | nt | nt
N#Cc1nc(COc2ccc(Br)cc2)oc1N1CCCC1 | 5.0 | 0.0 | 19.9 | 0.3 | 21.1* | 1.7 | 0.4
Cc1cc(S(=O)(=O)NCC(c2ccccc2)c2ccccc2)ccc1-n1cnnn1 | 4.9 | -0.3 | 26.7 | -10.0 | 20.4* | 2.3 | 0.5
COc1ccc(NC(=O)CC(Cc2ccccc2)C(=O)O)cc1 (stereo not given) | -0.4 | -0.2 | -7.5 | -0.2 | 0.2 | nt | nt
O=C(NCCC(=O)N(CCc1ccccc1)Cc1ccccc1)c1ccc(Br)cc1 | 1.4 | 0.2 | 23.7 | -4.3 | -0.4 | nt | nt
Cc1cc(OCc2cc(C(=O)N(C)Cc3nonc3C)no2)cc(C)c1Cl | 5.2 | 0.5 | 28.6 | -4.7 | 27.7* | 7.3 | 1.8
CCN(C(=O)CSc1nnc(-c2cccs2)n1CC)C1CCS(=O)(=O)C1 (stereo not given) | -2.5 | -0.2 | -2.0 | -2.9 | 4.3 | nt | nt
CCSc1cc(N2CCCC2)nc(-c2ccc(F)cc2)n1 | 7.1 | -0.1 | 13.4 | 0.7 | 5.4 | nt | nt
O=C(NNC(=O)c1cc(Br)ccc1O)c1csc(N2CCOCC2)n1 | nt | 0.3 | 7.5 | -9.4 | nt | nt | nt
COc1ccc(NC(=O)c2cc(-c3cc(C)cc(F)c3)n[nH]2)cc1OC | 8.5 | -0.2 | 7.3 | nt | 26.3* | 0.2 | 0.3
O=C1NC(Cc2ccccc2)c2nc3ccc(F)cc3c(=O)n2-c2ccccc21 (stereo not given) | -0.9 | nt | nt | nt | 9.0 | nt | nt
CC1CC(=O)C2=C(C1)Nc1ccccc1SC2c1ccc(F)cc1 (stereo not given) | 2.5 | 0.2 | 11.7 | -7.1 | 20.7* | 4.0 | 1.3
CC(=O)N1CCOc2ccc(S(=O)(=O)NC[C@H]3O[C@@H](n4ccc(N)nc4=O)[C@H](O)[C@@H]3O)cc21 | -1.0 | -0.1 | -7.5 | nt | -4.8 | nt | nt
CC(=O)N1CCc2cc(S(=O)(=O)NC(Cc3ccccc3)C(=O)Nc3cc(C)ccn3)ccc21 (stereo not given) | 0.7 | 0.2 | -1.0 | nt | -1.0 | nt | nt
CCOc1ccc(Cl)cc1-c1cc(C(=O)Nc2cc(OC)c(OC)c(OC)c2)[nH]n1 | 7.0 | -0.4 | 17.3 | nt | 20.2* | 7.2 | 1.5
Cc1c(Cc2ccccc2)sc(/N=C/c2ccc3ccccc3c2)c1C(N)=O | nt | -0.4 | 1.0 | 0.3 | nt | nt | nt
SMILES | ADAM17 inh | aDG glyco act | FAS-TE inh | NR3A LBD binder | ADAM10 inh | ADAM10 confirm | ADAM17 ctr
COC(=O)Cn1c(=NC(=O)c2cccc(OC)c2)sc2cc(OC)ccc21 | -27.0 | 0.1 | 14.8 | -7.3 | -111.3 | nt | nt
CCC1CCc2sc(C(=O)N(C)CC(=O)Nc3cccc(OC)c3)cc2C1 (stereo not given) | 4.5 | 0.1 | 26.9 | -4.3 | 10.6 | nt | nt
CCOC(=O)C(C(=O)NCc1ccc(F)cc1)c1ncc(C(F)(F)F)cc1Cl (stereo not given) | -1.0 | -0.1 | 23.0 | -0.4 | -2.6 | nt | nt
Cc1ccc(NC(=O)c2ccc(CSc3nccc(C)n3)cc2)cc1 | -1.6 | 0.5 | 14.7 | -4.0 | 21.8* | 3.2 | 0.0
COc1cc(NC(=O)C2CCN(S(=O)(=O)c3cccc4nonc34)CC2)cc(OC)c1 | 3.2 | -0.4 | 11.6 | -11.3 | 23.2* | -1.2 | -0.2
Cc1ccc(C(=O)NN=C2CCCCCC2)s1 | -0.6 | -0.2 | -8.0 | 0.9 | 1.8 | nt | nt
Nc1[nH]c(C(=O)c2ccccc2)c(-c2ccccc2[N+](=O)[O-])c1C(=O)NCCc1c[nH]c2ccccc12 | 12.2* | nt | nt | nt | 25.0* | 3.5 | 1.8
Cc1csc(NC(=O)Cc2coc3cc(C)c(C(C)C)cc23)n1 | 6.7 | 0.1 | 23.1 | -4.3 | 23.1* | 7.3 | 0.9
C=CCN(C(=O)Cn1c(C(=O)OC)cc2oc(C)cc21)c1ccccc1 | -0.5 | -0.1 | 2.3 | -1.3 | 82.5* | 3.5 | 0.8
COC(=O)[C@]12C[C@H](CC(=O)NCCc3ccccc3OC)C(=O)N(Cc3cccc4ccccc34)C1=C[C@H](C1CCCC1)O[C@@H]2C | 6.6 | nt | nt | nt | 25.4* | 10.1 | 3.4
O=C(CCNc1cc(Cl)cc(Cl)c1)c1cccs1 | 7.1 | 0.4 | 42.6 | -1.4 | 21.5* | 5.5 | 1.9
CCN(CC)CCNC(=O)c1ccc(NC(=O)c2cccc(S(=O)(=O)Nc3ccc(C)cc3)c2)cc1 | 3.3 | 0.1 | 2.5 | -4.7 | 1.8 | nt | nt
CC1CCCCC1NC(=O)C1CC(=O)N(Cc2ccccc2)C1 (stereo not given) | -6.3 | 0.3 | -3.7 | 2.2 | 53.7* | -0.5 | 0.6
O=S1(=O)c2c(F)cccc2O[C@@H](COCc2ccccc2)CN1CCc1ccc(F)cc1 | 8.6 | -0.1 | 24.4 | -1.5 | 20.7* | 4.9 | 1.3
